# Laboratory results published in article PMC7862700, “An all-to-all approach to the identification of sequence-specific readers for epigenetic DNA modifications on cytosine”.
# Experiments:
# Experiment in all cases: DAPPL (digital affinity profiling via proximity ligation, sequencing); 10 mM Tris-HCl pH 7.5, 50 mM NaCl, 1 mM DTT, 4% glycerol, room temperature, 30 min; GST-TFs on glutathione beads, 16-mer random dsDNA library, 0.1% formaldehyde crosslink after washing; high values mean tight binding
# FLI1 = biological target: T1, FLI1 (Homo sapiens, UniProt Q01543 1-452); conditions: protein: recombinant; tags: N-terminal GST; dsDNA, one strand shown
# T1 sequence: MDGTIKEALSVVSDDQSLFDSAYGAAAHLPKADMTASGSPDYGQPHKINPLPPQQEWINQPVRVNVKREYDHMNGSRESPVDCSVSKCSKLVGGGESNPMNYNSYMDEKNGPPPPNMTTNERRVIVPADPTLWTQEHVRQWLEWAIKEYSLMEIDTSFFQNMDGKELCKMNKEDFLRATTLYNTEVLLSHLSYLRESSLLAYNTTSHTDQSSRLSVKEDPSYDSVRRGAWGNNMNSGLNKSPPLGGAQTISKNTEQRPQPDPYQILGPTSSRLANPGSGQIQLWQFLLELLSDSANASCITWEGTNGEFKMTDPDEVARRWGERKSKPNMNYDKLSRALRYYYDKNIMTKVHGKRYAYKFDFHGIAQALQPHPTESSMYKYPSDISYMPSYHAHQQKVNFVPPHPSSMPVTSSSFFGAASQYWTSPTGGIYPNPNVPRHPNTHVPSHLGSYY
# Procedure, shortened: (§1)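 Pools of DNA-barcoded human transcription factors, expressed in yeast as GST fusions on glutathione beads and combined with a tag-only sample, were incubated with 200 nmole of a 16-mer random double-stranded DNA library. Incubation took 30 min at room temperature in Tris/NaCl/DTT/glycerol buffer and was followed by washing, 0.1% formaldehyde crosslinking, proximity ligation (BsaI/T4 ligase, 1 h, 37 °C), PCR amplification and sequencing on an Illumina NextSeq500. Binding signal is the ratio of a hexamer's read frequency for a factor to its frequency for the tag-only sample.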
# ELK1 = biological target: T2, ELK1 (Homo sapiens, UniProt P19419 1-428); conditions: protein: recombinant; tags: N-terminal GST; dsDNA, one strand shown
# T2 sequence: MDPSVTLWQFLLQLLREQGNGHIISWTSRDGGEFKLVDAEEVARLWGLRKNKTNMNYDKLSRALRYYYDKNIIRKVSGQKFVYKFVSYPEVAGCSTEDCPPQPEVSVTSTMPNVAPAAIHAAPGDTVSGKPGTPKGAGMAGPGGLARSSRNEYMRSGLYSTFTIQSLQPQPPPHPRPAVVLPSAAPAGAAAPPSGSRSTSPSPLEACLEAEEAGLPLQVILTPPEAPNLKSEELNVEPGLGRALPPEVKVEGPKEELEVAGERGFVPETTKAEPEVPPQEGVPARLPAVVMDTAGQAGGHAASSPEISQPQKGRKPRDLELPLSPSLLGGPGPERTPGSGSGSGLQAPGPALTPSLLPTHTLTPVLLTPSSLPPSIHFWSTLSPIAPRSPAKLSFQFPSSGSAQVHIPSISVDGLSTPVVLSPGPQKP
# Procedure, shortened: as §1
# GABPA = biological target: T3, GABPA (Homo sapiens, UniProt Q06546 1-454); conditions: protein: recombinant; tags: N-terminal GST; dsDNA, one strand shown
# T3 sequence: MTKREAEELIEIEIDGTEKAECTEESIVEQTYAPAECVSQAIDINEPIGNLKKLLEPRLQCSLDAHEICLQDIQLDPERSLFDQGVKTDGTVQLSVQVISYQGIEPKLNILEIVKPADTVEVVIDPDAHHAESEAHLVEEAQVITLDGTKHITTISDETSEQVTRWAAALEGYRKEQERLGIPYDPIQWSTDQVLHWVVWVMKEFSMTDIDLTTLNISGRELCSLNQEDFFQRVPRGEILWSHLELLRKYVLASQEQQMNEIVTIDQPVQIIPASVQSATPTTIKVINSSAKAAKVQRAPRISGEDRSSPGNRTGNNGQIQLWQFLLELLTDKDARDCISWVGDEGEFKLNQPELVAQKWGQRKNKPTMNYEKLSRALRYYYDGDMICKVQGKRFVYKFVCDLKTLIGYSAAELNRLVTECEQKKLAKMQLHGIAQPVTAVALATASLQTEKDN
# Procedure, shortened: as §1
# ERG = biological target: T4, ERG (Homo sapiens, UniProt P11308 1-479); conditions: protein: recombinant; tags: N-terminal GST; dsDNA, one strand shown
# T4 sequence: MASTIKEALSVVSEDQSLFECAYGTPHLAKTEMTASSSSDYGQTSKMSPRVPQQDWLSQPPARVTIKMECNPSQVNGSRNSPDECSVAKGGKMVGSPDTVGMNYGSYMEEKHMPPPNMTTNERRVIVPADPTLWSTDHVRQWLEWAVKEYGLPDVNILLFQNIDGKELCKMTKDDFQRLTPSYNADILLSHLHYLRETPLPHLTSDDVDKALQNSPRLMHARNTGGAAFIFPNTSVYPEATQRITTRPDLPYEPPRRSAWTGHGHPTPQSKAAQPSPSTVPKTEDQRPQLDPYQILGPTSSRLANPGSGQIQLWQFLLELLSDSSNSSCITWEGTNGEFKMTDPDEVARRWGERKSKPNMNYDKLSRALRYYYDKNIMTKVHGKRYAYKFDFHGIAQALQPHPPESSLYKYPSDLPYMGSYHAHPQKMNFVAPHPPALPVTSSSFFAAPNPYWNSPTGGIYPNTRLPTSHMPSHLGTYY
# Procedure, shortened: as §1
# ELF1 = ELF1 (Homo sapiens, UniProt P32519 1-619); conditions: protein: recombinant; tags: N-terminal GST; dsDNA, one strand shown
# Procedure, shortened: as §1
# EHF = biological target: T5, EHF (Homo sapiens, UniProt Q9NZC4 1-300); conditions: protein: recombinant; tags: N-terminal GST; dsDNA, one strand shown
# T5 sequence: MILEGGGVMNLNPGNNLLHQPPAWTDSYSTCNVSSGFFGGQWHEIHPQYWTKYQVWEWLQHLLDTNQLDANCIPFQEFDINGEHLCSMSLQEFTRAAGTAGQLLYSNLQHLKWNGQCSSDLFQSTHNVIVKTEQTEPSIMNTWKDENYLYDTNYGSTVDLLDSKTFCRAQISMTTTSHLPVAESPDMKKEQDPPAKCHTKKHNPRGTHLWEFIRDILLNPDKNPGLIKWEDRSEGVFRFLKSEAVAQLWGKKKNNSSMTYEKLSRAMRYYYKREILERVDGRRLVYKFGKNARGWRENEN
# Procedure, shortened: as §1
# SPI1 = SPI1 (Homo sapiens, UniProt P17947 1-270); conditions: protein: recombinant; tags: N-terminal GST; dsDNA, one strand shown
# Procedure, shortened: as §1
# SPIB = SPIB (Homo sapiens, UniProt Q01892 1-262); conditions: protein: recombinant; tags: N-terminal GST; dsDNA, one strand shown
# Procedure, shortened: as §1
# ELK3 = biological target: T6, ELK3 (Homo sapiens, UniProt P41970 1-407); conditions: protein: recombinant; tags: N-terminal GST; dsDNA, one strand shown
# T6 sequence: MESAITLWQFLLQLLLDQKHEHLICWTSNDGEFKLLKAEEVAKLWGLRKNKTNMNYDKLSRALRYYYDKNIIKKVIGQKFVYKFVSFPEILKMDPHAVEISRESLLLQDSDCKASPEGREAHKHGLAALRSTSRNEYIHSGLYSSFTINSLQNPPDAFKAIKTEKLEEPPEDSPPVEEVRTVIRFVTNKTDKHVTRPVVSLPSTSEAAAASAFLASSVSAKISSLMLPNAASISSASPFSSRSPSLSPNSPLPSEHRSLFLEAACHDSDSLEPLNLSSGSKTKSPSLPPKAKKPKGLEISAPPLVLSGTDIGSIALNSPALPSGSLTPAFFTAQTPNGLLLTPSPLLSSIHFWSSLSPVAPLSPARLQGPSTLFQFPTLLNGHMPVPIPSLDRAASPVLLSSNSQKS
# Procedure, shortened: as §1
# FEV = biological target: T7, FEV (Homo sapiens, UniProt Q99581 1-238); conditions: protein: recombinant; tags: N-terminal GST; dsDNA, one strand shown
# T7 sequence: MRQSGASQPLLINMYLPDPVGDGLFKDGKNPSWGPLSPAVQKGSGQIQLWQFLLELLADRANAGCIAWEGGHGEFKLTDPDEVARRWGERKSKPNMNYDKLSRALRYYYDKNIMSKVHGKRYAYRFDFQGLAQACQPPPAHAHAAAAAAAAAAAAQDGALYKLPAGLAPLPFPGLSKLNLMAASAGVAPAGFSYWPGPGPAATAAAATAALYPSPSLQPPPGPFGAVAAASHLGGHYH
# Procedure, shortened: as §1
# ETV5 = ETV5 (Homo sapiens, UniProt P41161 1-510); conditions: protein: recombinant; tags: N-terminal GST; dsDNA, one strand shown
# Procedure, shortened: as §1
# HSF1 = HSF1 (Homo sapiens, UniProt Q00613 1-529); conditions: protein: recombinant; tags: N-terminal GST; chain copies: 3; dsDNA, one strand shown
# Procedure, shortened: as §1
# SPIC = biological target: T8, SPIC (Homo sapiens, UniProt Q8N5J4 1-248); conditions: protein: recombinant; tags: N-terminal GST; dsDNA, one strand shown
# T8 sequence: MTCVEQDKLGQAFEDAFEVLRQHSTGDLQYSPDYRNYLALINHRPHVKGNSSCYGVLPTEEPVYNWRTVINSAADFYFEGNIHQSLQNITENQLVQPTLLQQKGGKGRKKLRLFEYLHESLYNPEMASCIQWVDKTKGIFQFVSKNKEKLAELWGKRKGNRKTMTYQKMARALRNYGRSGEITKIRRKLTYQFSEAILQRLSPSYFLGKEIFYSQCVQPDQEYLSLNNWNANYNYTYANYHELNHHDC
# Procedure, shortened: as §1
# ELF4 = ELF4 (Homo sapiens, UniProt Q99607 1-663); conditions: protein: recombinant; tags: N-terminal GST; dsDNA, one strand shown
# Procedure, shortened: as §1
# ELK4 = biological target: T9, ELK4 (Homo sapiens, UniProt P28324-2 1-405); conditions: protein: recombinant; tags: N-terminal GST; dsDNA, one strand shown
# T9 sequence: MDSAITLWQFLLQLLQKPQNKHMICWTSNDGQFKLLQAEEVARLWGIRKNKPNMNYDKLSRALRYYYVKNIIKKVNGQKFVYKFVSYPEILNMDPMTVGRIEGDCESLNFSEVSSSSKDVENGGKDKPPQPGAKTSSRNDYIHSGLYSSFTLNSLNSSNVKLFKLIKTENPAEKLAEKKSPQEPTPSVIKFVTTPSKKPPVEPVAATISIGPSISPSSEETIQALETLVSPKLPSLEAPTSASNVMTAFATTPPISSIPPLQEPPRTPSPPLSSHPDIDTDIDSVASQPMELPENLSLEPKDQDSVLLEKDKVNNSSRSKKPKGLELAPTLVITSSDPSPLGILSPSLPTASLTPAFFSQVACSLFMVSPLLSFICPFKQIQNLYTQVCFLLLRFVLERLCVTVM
# Procedure, shortened: as §1
# ETV2 = biological target: T10, ETV2 (Homo sapiens, UniProt O00321 1-342); conditions: protein: recombinant; tags: N-terminal GST; dsDNA, one strand shown
# T10 sequence: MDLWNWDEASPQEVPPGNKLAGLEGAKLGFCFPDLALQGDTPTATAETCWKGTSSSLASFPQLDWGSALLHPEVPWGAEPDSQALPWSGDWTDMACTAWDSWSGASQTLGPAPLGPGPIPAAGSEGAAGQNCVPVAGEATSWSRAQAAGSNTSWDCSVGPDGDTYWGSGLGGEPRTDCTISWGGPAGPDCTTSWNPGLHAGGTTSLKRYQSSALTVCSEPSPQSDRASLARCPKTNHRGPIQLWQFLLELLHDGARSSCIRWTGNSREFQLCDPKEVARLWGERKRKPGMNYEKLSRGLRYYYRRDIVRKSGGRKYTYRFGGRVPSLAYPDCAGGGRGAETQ
# Procedure, shortened: as §1
# ELF3 = biological target: T11, ELF3 (Homo sapiens, UniProt P78545 1-371); conditions: protein: recombinant; tags: N-terminal GST; dsDNA, one strand shown
# T11 sequence: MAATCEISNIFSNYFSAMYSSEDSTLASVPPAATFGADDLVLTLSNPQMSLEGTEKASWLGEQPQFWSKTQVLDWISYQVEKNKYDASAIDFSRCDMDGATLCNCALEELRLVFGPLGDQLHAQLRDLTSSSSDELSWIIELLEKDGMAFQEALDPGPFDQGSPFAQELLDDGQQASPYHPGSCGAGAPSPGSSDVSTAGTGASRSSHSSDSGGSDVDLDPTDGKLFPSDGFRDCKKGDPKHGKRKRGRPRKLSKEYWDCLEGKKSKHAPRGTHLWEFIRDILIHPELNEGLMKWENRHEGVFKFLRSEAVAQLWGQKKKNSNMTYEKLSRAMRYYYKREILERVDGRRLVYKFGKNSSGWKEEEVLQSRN
# Procedure, shortened: as §1
# CRX = CRX (Homo sapiens, UniProt O43186 1-299); conditions: protein: recombinant; tags: N-terminal GST; dsDNA, one strand shown
# Procedure, shortened: as §1
# ETV1 = ETV1 (Homo sapiens, UniProt P50549 1-477); conditions: protein: recombinant; tags: N-terminal GST; dsDNA, one strand shown
# Procedure, shortened: as §1
# Chain of SPIB (Q01892 whole entry): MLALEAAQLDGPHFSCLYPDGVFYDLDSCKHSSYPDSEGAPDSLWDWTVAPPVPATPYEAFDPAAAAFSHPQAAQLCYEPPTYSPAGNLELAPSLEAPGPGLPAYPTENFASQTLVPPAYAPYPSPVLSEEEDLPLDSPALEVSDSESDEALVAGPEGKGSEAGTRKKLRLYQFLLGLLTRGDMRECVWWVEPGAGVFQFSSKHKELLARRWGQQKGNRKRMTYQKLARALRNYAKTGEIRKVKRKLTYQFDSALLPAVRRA
# Chain of ETV5 (P41161 whole entry): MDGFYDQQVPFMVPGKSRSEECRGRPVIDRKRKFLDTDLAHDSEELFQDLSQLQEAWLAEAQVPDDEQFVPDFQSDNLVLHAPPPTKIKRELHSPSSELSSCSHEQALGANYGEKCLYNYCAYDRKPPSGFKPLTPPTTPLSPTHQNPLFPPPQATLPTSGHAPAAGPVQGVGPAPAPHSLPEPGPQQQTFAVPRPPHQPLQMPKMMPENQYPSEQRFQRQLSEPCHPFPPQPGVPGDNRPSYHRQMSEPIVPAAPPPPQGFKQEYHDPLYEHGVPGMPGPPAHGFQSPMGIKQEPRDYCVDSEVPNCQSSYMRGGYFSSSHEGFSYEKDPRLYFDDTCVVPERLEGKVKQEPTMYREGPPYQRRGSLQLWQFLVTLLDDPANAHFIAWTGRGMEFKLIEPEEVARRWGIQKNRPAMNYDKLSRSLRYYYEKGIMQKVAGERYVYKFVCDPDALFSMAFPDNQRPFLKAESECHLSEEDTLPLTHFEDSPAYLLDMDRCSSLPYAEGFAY
# Chain of CRX (O43186 whole entry): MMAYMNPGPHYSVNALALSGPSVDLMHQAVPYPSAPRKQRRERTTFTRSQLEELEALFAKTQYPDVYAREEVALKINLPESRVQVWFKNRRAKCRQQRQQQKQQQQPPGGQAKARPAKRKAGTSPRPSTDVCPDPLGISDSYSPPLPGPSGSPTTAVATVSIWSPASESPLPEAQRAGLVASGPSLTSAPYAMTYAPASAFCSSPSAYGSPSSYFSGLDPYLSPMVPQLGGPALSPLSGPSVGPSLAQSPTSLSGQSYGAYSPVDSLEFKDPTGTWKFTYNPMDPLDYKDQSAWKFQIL
# Chain of ELF4 (Q99607 whole entry): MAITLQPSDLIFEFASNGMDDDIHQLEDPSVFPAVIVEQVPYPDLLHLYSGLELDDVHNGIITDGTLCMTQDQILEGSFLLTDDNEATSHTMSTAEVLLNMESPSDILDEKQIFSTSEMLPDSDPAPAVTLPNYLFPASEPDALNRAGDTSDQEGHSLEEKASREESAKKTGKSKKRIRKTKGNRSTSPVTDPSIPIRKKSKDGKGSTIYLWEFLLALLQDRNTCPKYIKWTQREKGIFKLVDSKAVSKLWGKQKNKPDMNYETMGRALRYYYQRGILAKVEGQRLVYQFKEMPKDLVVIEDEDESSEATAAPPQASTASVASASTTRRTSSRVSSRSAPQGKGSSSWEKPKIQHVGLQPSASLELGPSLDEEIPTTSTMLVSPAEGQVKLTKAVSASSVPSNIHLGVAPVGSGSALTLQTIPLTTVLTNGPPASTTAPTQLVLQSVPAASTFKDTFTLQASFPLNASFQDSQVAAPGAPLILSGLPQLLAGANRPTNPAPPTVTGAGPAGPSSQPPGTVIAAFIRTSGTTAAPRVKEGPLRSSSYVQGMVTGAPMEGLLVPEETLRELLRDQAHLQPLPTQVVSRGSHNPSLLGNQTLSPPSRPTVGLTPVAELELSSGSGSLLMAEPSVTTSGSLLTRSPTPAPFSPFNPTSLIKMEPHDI
# Chain of HSF1 (Q00613 whole entry): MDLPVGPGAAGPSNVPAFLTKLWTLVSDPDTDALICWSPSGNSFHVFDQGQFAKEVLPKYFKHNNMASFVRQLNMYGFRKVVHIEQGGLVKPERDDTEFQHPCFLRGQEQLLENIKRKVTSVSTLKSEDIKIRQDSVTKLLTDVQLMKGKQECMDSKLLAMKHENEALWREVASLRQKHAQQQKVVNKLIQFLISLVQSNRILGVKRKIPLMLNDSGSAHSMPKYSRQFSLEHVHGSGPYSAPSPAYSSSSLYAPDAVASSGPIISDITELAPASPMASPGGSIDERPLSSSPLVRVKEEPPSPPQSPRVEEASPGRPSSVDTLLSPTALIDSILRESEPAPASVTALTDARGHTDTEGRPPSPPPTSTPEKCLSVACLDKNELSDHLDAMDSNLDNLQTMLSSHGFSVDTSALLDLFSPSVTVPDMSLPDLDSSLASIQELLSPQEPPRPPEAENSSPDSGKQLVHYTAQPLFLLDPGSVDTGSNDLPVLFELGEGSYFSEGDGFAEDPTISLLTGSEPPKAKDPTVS
# Chain of ETV1 (P50549 whole entry): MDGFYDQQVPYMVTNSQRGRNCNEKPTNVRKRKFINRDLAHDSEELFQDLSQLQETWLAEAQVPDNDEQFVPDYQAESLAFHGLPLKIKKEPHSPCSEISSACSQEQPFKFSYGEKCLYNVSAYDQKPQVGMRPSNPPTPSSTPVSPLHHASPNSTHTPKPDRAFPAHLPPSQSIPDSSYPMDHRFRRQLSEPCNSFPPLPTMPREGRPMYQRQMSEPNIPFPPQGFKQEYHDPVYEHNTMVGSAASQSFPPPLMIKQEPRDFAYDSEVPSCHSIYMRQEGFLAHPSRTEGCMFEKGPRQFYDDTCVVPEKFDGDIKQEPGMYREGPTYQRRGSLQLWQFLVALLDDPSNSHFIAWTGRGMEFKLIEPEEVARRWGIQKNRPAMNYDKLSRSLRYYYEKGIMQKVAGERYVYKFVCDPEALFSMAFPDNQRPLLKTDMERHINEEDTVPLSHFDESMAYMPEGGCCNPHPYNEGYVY
# Chain of ELF1 (P32519 whole entry): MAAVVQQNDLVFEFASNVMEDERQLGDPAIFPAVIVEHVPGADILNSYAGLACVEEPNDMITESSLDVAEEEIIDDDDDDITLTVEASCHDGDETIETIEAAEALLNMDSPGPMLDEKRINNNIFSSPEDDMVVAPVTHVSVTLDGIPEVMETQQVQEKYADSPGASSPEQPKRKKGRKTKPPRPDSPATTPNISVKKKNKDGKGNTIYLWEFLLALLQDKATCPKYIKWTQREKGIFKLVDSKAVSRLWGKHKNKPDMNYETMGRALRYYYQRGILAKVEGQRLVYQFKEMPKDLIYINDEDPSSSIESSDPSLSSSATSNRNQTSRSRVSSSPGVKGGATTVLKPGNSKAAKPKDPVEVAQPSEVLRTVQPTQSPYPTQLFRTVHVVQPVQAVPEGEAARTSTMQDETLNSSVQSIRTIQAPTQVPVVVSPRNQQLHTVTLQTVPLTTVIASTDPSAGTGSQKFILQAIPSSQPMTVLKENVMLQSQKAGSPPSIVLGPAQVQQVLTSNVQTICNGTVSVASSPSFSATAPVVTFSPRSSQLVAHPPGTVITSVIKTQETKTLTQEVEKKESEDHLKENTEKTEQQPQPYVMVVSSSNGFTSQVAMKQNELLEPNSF
sequence,measurement,setting,value
CATTAT,binding signal,FLI1,"1.19 fold enrichment (6-mer frequency, TF over GST control)"
same,binding signal,ELK1,"1.13 fold enrichment (6-mer frequency, TF over GST control)"
same,binding signal,GABPA,"1.06 fold enrichment (6-mer frequency, TF over GST control)"
same,binding signal,ERG,"1.15 fold enrichment (6-mer frequency, TF over GST control)"
same,binding signal,ELF1,"1.16 fold enrichment (6-mer frequency, TF over GST control)"
same,binding signal,EHF,"1.18 fold enrichment (6-mer frequency, TF over GST control)"
same,binding signal,SPI1,"1.11 fold enrichment (6-mer frequency, TF over GST control)"
same,binding signal,SPIB,"1.18 fold enrichment (6-mer frequency, TF over GST control)"
same,binding signal,ELK3,"1.13 fold enrichment (6-mer frequency, TF over GST control)"
same,binding signal,FEV,"1.18 fold enrichment (6-mer frequency, TF over GST control)"
same,binding signal,ETV5,"1.09 fold enrichment (6-mer frequency, TF over GST control)"
same,binding signal,HSF1,"1.26 fold enrichment (6-mer frequency, TF over GST control)"
same,binding signal,SPIC,"1.25 fold enrichment (6-mer frequency, TF over GST control)"
same,binding signal,ELF4,"1.21 fold enrichment (6-mer frequency, TF over GST control)"
same,binding signal,ELK4,"1.28 fold enrichment (6-mer frequency, TF over GST control)"
same,binding signal,ETV2,"1.05 fold enrichment (6-mer frequency, TF over GST control)"
same,binding signal,ELF3,"1.33 fold enrichment (6-mer frequency, TF over GST control)"
same,binding signal,CRX,"1.65 fold enrichment (6-mer frequency, TF over GST control)"
same,binding signal,ETV1,"1.32 fold enrichment (6-mer frequency, TF over GST control)"
